# PubChem BioAssay (NCATS)
# Calls of active or inactive are those of the source. Calls come from the whole dose curve.
# Tests used:
# Test in all cases: Confirmatory Screen for Target Class Profiling of Small Molecule Inhibitors of Methyltransferases (AID 1745852); for activity change, negative = inhibition: % is set by controls: 0 for no effect and ±100 for the full control effect
# [1] = biological target: Catechol O-methyltransferase (Homo sapiens) (UniProt P21964); conditions: MTase-Glo luminescence, SAH detection, recombinant enzyme; measured here: COMT max response; stronger effect = lower value
# Chain of Catechol O-methyltransferase (Homo sapiens) (P21964 whole entry, looked up): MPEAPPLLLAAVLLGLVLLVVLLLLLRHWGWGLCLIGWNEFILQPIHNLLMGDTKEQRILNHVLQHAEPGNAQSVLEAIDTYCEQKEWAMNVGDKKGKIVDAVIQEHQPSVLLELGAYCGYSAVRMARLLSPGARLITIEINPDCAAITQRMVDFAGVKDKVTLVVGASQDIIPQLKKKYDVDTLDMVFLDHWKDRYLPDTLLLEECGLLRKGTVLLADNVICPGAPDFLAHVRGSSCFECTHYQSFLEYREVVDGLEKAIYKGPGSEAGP
# [2] = biological target: Guanidinoacetate N-methyltransferase (Homo sapiens) (UniProt Q14353); conditions: MTase-Glo luminescence, SAH detection, recombinant enzyme; activity change, negative = inhibition: at 57.3 µM (top of the series) unless noted; series mostly up to 57.3 µM
# [3] = biological target: Nicotinamide N-methyltransferase (Homo sapiens) (UniProt P40261); conditions: MTase-Glo luminescence, SAH detection, recombinant enzyme; measured here: NNMT max response; stronger effect = lower value
# Chain of Nicotinamide N-methyltransferase (Homo sapiens) (P40261 whole entry, looked up): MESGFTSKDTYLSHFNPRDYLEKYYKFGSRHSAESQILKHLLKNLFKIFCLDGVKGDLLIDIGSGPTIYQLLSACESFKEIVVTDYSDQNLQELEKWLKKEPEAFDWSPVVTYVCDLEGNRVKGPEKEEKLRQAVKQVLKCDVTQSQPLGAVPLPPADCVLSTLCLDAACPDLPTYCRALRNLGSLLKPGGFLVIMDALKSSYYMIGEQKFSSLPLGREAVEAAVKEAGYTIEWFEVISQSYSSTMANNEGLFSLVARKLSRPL
# [4] = biological target: Phenylethanolamine N-methyltransferase (Homo sapiens) (UniProt P11086); conditions: MTase-Glo luminescence, SAH detection, recombinant enzyme; measured here: PNMT max response; stronger effect = lower value
# Chain of Phenylethanolamine N-methyltransferase (Homo sapiens) (P11086 whole entry, looked up): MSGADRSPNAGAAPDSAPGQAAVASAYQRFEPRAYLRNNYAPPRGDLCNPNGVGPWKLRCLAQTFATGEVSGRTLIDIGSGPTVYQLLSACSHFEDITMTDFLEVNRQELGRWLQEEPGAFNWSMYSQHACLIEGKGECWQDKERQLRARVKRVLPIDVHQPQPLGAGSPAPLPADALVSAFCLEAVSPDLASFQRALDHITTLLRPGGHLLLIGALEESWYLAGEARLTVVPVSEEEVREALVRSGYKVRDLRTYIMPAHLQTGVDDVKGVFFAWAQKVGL
# Potency is the fitted concentration of half-maximal effect.
Compound,activity [1] [%],"activity change, negative = inhibition [2]",activity [3] [%],activity [4] [%],Potency [2]
CC1=C[C@@H](CN(CC2CC2)CC2CC2)[C@H](C(C)C)C[C@H]1Cc1nc2ccncc2[nH]1,3.81,4.35% [at 85.7 µM],-1.17,3.65,
c1ccc(CCN2CCNc3cc(NCc4cccnc4)ncc3C2)cc1,2.5,1.95% [at 85.7 µM],-5.35,-6.38,
Cn1c(=O)c2ccnn2c2ccc(C(=O)NCC3CCN(Cc4ccccc4F)CC3)cc21,3.91,6.11%,-38.8,2.1,
CC(C)c1ccc(NC(=O)Cn2c(=O)oc3cc(S(=O)(=O)NCc4ccccc4)ccc32)cc1,0,0%,-3.77,0,
COc1ncccc1-c1nccn2c(C3CN(Cc4ccccc4O)C3)ncc12,2.23,2.06% [at 85.7 µM],7.78,3.8,
COc1cncc(Nc2ncc(-c3ccccc3OC)c3c2OCC3)c1,0.728,2.22% [at 85.7 µM],-19.7,0.675,
Cc1c(O)cc(O)c2c(=O)c(O)c(-c3ccc(O)c(O)c3)oc12,-46.7,,-19.4,-17.7,24.1 µM (active)
CC1CCN(CCCNC(=O)CCc2nnc3n(Cc4ccccc4)c(=O)c4ccccc4n23)CC1,0.801,0%,-2.83,2.06,
CCNc1ncc(CN2CCN(c3ccncc3)CC2)cn1,4.09,1.98%,-0.695,1.91,
CC(=O)Nc1cc(-c2cc(C(=O)NCc3cccnc3)c3c(c2)N(C)CCO3)ccn1,-17.6,-8.39% [at 85.7 µM],-4.98,-28.5,
O=C(NCCc1ccc(Cl)cc1)c1ccc2c(=O)[nH]c3c(C(=O)NC4CCCC4)sc(=S)n3c2c1,-38.3,,-77.1,-66.5,27.1 µM (active)
COc1ccc(-c2nc3ccccc3[nH]2)cc1,-76.2,,-74.3,-79.7,15.2 µM (active)
COc1ccc(NC(=O)CCc2ccnc(N3CCCC3)c2)c(OC)c1,-5.64,-3.43%,-4.13,-2.38,
Cc1ccc(NS(=O)(=O)c2ccc3c(c2)[C@H]2C=CC[C@H]2[C@@H](c2cccc(Cl)c2)N3)c(C)c1,-11.2,-14.3%,-16.4,-18.5,
COC1CCN(c2cc(-c3ccsc3)nc3c(C)noc23)CC1,-4.15,-0.422% [at 85.7 µM],-17,-10.4,
CCN(CCc1nc2ccc(C)cc2[nH]1)C(=O)c1ccccc1C1CCNC1 (stereo not given),6.01,8.24%,7.78,8.18,
COc1ccc(CCNc2nc3c(-c4cccc(F)c4)nnn3c3ccccc23)cc1OC,-7.47,-8.63%,-5.65,-3.23,
O=C(Cc1ccsc1)Nc1ccc2c(N3CCCC3)ncnc2c1,0.696,4.54%,3.05,-6.83,
Cc1ccc(N(C)S(=O)(=O)c2ccc3c(c2)n(C)c(=O)n3C)cc1,-6.35,,-47,-7.47,0.192 µM (active)
CCCC1c2cccn2CCN1C(=O)Nc1cccc(C(F)(F)F)c1 (stereo not given),-5.53,-0.7%,-7.32,-5.65,
CC1CCN(CCCNC(=O)CCc2nnc3n(Cc4ccc(F)cc4)c(=O)c4ccccc4n23)CC1,-10.3,-2.12%,-14.9,-5.49,
CCN(CC)c1cc(CCC(=O)N2CCN(c3cccc(OC)c3)CC2)ccn1,-2.67,5.52%,1.73,-3.99,
CCNc1nc2c(s1)C(c1cccc(F)c1)CC(=O)N2 (stereo not given),-12.6,,-25,-19.2,42.9 µM (active)
CCn1cc(CN2CCN(C(=O)c3cccs3)CC2)ccc1=O,0.352,-2.5%,-1.21,-6.54,
CC(C)CCn1c(=O)c2ccccc2n2c(CCC(=O)N3CCN(c4ccccc4F)CC3)nnc12,1.06,0%,-60.1,-4.6,
CCCCN(C)C(=O)c1c(C)sc2ccn(CCC)c(=O)c12,-45.9,,-28.7,-13.5,12.1 µM (active)
CC(C)Cn1c(=O)c2ccccc2n2c(=O)n(CC(=O)c3cccc(Cl)c3)nc12,-9.22,-5.46%,-38.9,-8.68,
COc1ccc(CCNC(=O)c2ccc3c(=O)nc4c(-c5cccc(F)c5)n[nH]n4c3c2)cc1OC,-16,,-27.1,-14.6,10.8 µM (active)
CN(CCCNC(=O)Cn1ccc2cc(S(=O)(=O)N3CCCCC3)ccc21)C1CCCCC1,1.24,0.637%,-1.2,0.276,
COc1cccc(-c2ccccc2NC(=O)C2CCN(CC=C(C)C)CC2)c1,0.831,3.69%,-3.23,-3,
